Several values for one entry are separate records, joined by “and”; a condition that tells them apart may be missing. Equal entries are not always repeated. The panel holds about 83,000 compounds, 20% with a hit somewhere; the sample as a whole holds those more often.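 Plates (96-well) were seeded with cells, treated with compound at one concentration, and incubated for 48 hours before percent growth was determined.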 Values without a mark were called inactive. Activity calls are given as the source filed them. The calls were made as follows: active = growth percent below 10; inactive = the rest.

This assay relates to MDA-MB-468 breast. Nature of the assay: NCI-60 one-dose screen, 48 h (100 = growth as untreated, 0 = no growth, -100 = all killed). The note with it: 10 µM unless noted.

For `COc1ccc(-n2c(SCc3cc(OC)c(OC)c(OC)c3)nc3ccc(C)cc3c2=O)cc1`, the growth is 46.8%.

Consider `COc1ccc(-c2cc(-c3cccnc3)nc3sc4c(N)c(C(C)=O)c(-c5ccccc5)nc4c23)cc1OC`, for which the growth is 76.3%.

As to `Cc1ccc([N+](=O)[O-])cc1Br`, the growth was 98.1%.

`O=C(CN1CCN(c2cc3c(cc2F)c(=O)c(C(=O)O)cn3C2CC2)CC1)Nc1ccc(C(=O)/C=C/c2ccccc2)cc1`: the growth was 33.8%.

As to `C=C1CC2(OC1=O)C(=O)N(CCCCCCCCCCCCN1C(=O)C3(CC(=C)C(=O)O3)c3ccccc31)c1ccccc12` (centres undefined), the growth is 70.2%.

Regarding `CC1(C)[C@@H](O)CC[C@]2(C)[C@H]3CC[C@@H]4[C@H]5[C@H](c6cn(-c7ccccc7)nn6)CC[C@]5(CO)CC[C@@]4(C)[C@]3(C)CC[C@@H]12`, the growth was 65.4%.

For `CCCCn1c(=O)[nH]c(N)c(C(c2ccc(Cl)cc2)c2c(N)[nH]c(=O)n(CCCC)c2=O)c1=O`, the growth is 10.1%.

Consider `COC(=O)[C@]12CC[C@@H](C)[C@H](C)[C@@H]1C1=CC[C@@H]3[C@@]4(C)C(C#N)=CC(C)=C4CC[C@@]3(C)[C@]1(C)CC2`, for which the growth is 76.7%.

In the case of `O=C(O)c1cn(C2CC2)c2cc(N3CCN(C(=O)CSc4nnc(-c5ccc(Cl)cc5)n4-c4ccccc4)CC3)c(F)cc2c1=O`, the growth was 101%.

Take `Cc1ccc(-c2nc3nc(-c4ccccc4)nc(N4CCCN(S(C)(=O)=O)CC4)c3o2)cc1`: the growth is 121%.

Turning to `NC(=O)c1cc(Br)ccc1NC(=O)/C=C/c1ccccc1`, the growth is 27.8%.

With `COc1ccc(Cn2cc3c(c2-c2ccccc2)CCCc2cnoc2-3)cc1[N+](=O)[O-]`, the growth is 40.4%.

With `N#CC1=C(N)Oc2c(c(=O)[nH]c3ccc(Cl)cc23)C12C(=O)c1ccccc1C2=O`, the growth is 96.6%.

As to `CCCCCCCCCCCCCCCCCC[n+]1ccc2c(C)c3c(c(C)c2c1)c1cc(O)ccc1n3CC`, the growth is -18.3% (active).

Turning to `Brc1ccc2[nH]cc(-c3nc(-c4c[nH]c5ncccc45)cs3)c2c1`, the growth was 43.6%.

For the compound `COC(=O)CNS(=O)(=O)c1ccc2c(c1)Cc1cc(S(=O)(=O)NCC(=O)OC)ccc1-2`, the growth is 84.9%.

As to `Cn1cc(-c2nn3cc(-c4ccncc4)nc3s2)c2cc(Cl)ccc21`, the growth was 64.8%.

Take `CC(=O)Oc1cc(OC(C)=O)c2ccccc2c1OC(C)=O`: the growth was 72.7%.

Regarding `COc1cccc(-c2nc3sccn3c2-c2ccnc(NCCNS(=O)(=O)c3cccc(Cl)c3)c2)c1`, the growth was 42.4%.

Turning to `COc1ccc(Nc2ncc(Br)c(NCCCNC(=O)C3CCCC3)n2)cc1`, the growth is 54.5%.

In the case of `CN1C(=O)N(C)C2C1NN=c1s/c(=C\c3ccccn3)c(=O)n12` (centres undefined), the growth was 88.8%.

`CCCC(=O)NC(c1ccc2c(c1)OCO2)c1ccc2cccnc2c1O` (centres undefined): the growth was -16% (active).

In the case of `NCCCNc1nc2ccccc2c2c(=O)c3cc(C(F)(F)F)ccc3sc12`, the growth was -49.1% (active).

With `COc1ccc(CCN2CC=Cn3c2nc2ccccc2c3=O)cc1`, the growth is -0.686% (active).

With `O=C(O)c1ccc(-c2nn(-c3ccc(C(F)(F)F)cc3)cc2CNc2ccc(Oc3ccccc3)cc2)cc1`, the growth is 117%.

For the compound `COc1ccc(-c2nn(-c3cccc(NC(=O)c4ccc5c(c4)OCCO5)c3)cc2-c2ccncc2)cc1Cl`, the growth was 26.2%.

As for `Cn1c2nc3ccccc3c-2nc2ccccc21`, the growth is 75.4%.

In the case of `CN(C)c1ccc(-c2cc(-c3ccc(Nc4nc(Nc5ccccc5)nc(Nc5ccc(Cl)cc5)n4)cc3)nc(N)n2)cc1`, the growth is 74.3%.

Regarding `Cn1c(/C=C(\C#N)c2ccccc2)nc2c(N3CCOCC3)nc(Cl)nc21`, the growth was -47.9% (active).

Take `O=C(N/N=C/c1ccc(O)c(O)c1)c1sc2ccccc2c1Cl`: the growth is 88.8%.

On to `NC(=O)c1cc(I)ccc1NC(=O)/C=C/c1ccccc1Cl`, for which the growth is 17.3%.

Take `COc1ccc(/C=C/c2cc(N3CCOCC3)c3cc(F)c(F)cc3n2)cc1OC`: the growth was 14.5%.

As for `COc1ccc(/C=C/C(=O)c2nnn(-c3ccc(C(=O)O)cc3)c2C)cc1OC`, the growth was 84.6%.

`CC(=O)Nc1ccc2c(c1)/C(=C\C=C/c1ccc([N+](C)(C)C)cc1)c1ccccc1-2`: the growth is 21.5%.

With `CCCCCCN1C(=O)C2=C(c3ccc(Cl)cc3)Nc3c(c(C)nn3-c3ccccc3)C2c2ccccc21` (centres undefined), the growth is 84.5%.

Take `CNC(=O)c1cc(Oc2ccc3nc(NC(=O)c4cccc(OC(F)(F)F)c4)sc3c2)ccn1`: the growth was 46%.

As to `Nc1ccccc1NC(=O)CCCCC(=O)Nc1ccc2c(c1)/C(=C/c1ccc[nH]1)C(=O)N2`, the growth was 50.4%.

As for `CN(C)CCCn1c2c(c3cc(-c4cccc(S(N)(=O)=O)c4)ccc3c1=O)C(=O)c1ccccc1-2`, the growth was 88.5%.

For `COc1ccc2c(c1)/C(=C\c1c[nH]c3ccc(F)cc13)C(=O)N2`, the growth was 2.93% (active).

Take `COc1ccc(C/C(C)=C(\c2ccc(O)cc2)c2ccc(OCCCN(C)C)cc2)cc1`: the growth is 86.8%.

On to `CN(C)c1ccc(/C=C2\Cc3c(F)ccc(Br)c3C2=O)cc1`, for which the growth is -29.4% (active).

For `COc1ccc(-c2cc(/C=C/C(=O)c3ccc(OC)c(OC)c3)[nH]n2)cc1`, the growth is 21.4%.

As for `CCN(CC)Cc1cc(C=C2C(=O)NC(=S)NC2=O)cc(OC)c1O`, the growth was 108%.

`COc1ccc(/C=N/NC(=O)c2cnn3c2NC(c2ccccc2)C3)cc1OC` (centres undefined): the growth was 34.8%.

As to `C#C[C@]1(O)CC[C@H]2[C@@H]3CC=C4c5nc(N)sc5CC[C@]4(C)[C@H]3CC[C@@]21C`, the growth is 34%.

With `COc1cc2ncnc(Oc3cccc(NC(=O)Nc4cc(C(C)(C)C(F)(F)F)on4)c3)c2cc1OC`, the growth was 12.4%.

With `Cc1nc2cccc(NCCCCC(=O)NO)c2c(=O)n1-c1ccccc1`, the growth is 54.6%.

On to `CCOC(=O)C1=C(C)c2ccc(OC)c(OC)c2C1`, for which the growth is 99.4%.

For the compound `COc1ccc(NS(=O)(=O)c2ccc(-c3cnc(C4CC4)o3)cc2)cc1Cl`, the growth is 9.75% (active).

Consider `CCOC(=O)C#Cc1c(C(=O)OCC)nnn1[C@@H]1O[C@H](COC)[C@@H](OC)[C@H]1OC`, for which the growth was -20.5% (active).

With `Clc1ccc2c(c1)nnn1c3ncccc3c(Br)c21`, the growth is 76.1%.

With `COc1cccc(-c2cc(-c3cccc(NS(C)(=O)=O)c3)nc(N)c2C#N)c1O`, the growth is 2.89% (active).

Consider `O=C(CSc1nnc(-c2cccs2)n1-c1ccccc1)Nc1ccccc1F`, for which the growth is 67.1%.

Turning to `OC(Cc1cc(CC(O)(C(F)(F)F)C(F)(F)F)nc(CC(O)(C(F)(F)F)C(F)(F)F)c1)(C(F)(F)F)C(F)(F)F`, the growth is -37% (active).

Turning to `O=C(/C=C/c1ccc(Cl)s1)c1ccc(Cl)s1`, the growth was 88.1% and 79.5%.

On to `CC(C)NC[C@@H](C(=O)N1CCN(c2ncnc3c2[C@H](C)C[C@H]3O)CC1)c1ccc(Cl)cc1`, for which the growth was -18.7% (active).

For `CC(=O)Nc1nc2c(s1)C1=CC[C@H]3[C@@H]4CC[C@H](C(C)=O)[C@@]4(C)CC[C@@H]3[C@@]1(C)CC2`, the growth is 69.7%.

For `OCC1OC(n2cnc3c(=S)nc[nH]c32)C(O)C1O` (centres undefined), the growth is -6.42% (active).

On to `COc1cc(/C(=C2/O[C@@H]([C@H]3COC(C)(C)O3)[C@H]3OC(C)(C)O[C@@H]23)c2ccc3c(c2)OCO3)cc(OC)c1OC`, for which the growth was 69.6%.

As to `COc1ccc(NC(=O)c2sc3nc(C)c(C(O)c4ccc(OC)cc4)cc3c2N)cc1` (centres undefined), the growth was 24.8%.

For the compound `C1=Cc2ccccc2N(c2nnc(-c3ccccc3)o2)c2ccccc21`, the growth was 98.7%.

Turning to `COc1ccc(-c2nc(N/N=C/c3cccc(Br)c3)nc(N3CCOCC3)c2C#N)cc1`, the growth was 73.4%.

With `C=C1C(=O)O[C@H]2[C@H]1CC/C(COC(=O)NCCCCCCCCNC(=O)OC/C1=C/CC[C@@]3(C)O[C@H]3[C@H]3OC(=O)C(=C)[C@@H]3CC1)=C\CC[C@@]1(C)O[C@@H]21`, the growth is -46.1% (active).

With `O=C1/C=C/[C@@H](O)[C@@H]2C[C@@H](O)C[C@H]2/C=C/CCC[C@H](CCc2ccccc2)O1`, the growth was -43.7% (active).

For `CCOC(=O)c1sc(-c2ccc(OS(=O)(=O)c3ccccc3[N+](=O)[O-])c(C=O)c2)nc1C`, the growth is 55.4%.

In the case of `CC1(C)CC(=O)C2=C(C1)N(c1ccc(F)cc1F)C(N)=C(C#N)C2c1cc(Br)ccc1F` (centres undefined), the growth was 92.9%.

Take `O=C(/C=C/c1ccccc1)c1cccc2ccccc12`: the growth was -2.6% (active).

For the compound `COc1cc2nc(-c3ccc(C(F)(F)F)cc3)cc(OCCN3CCCCC3)c2cc1OC`, the growth is 93.6%.

For the compound `C=C(CNCCc1ccc(O)cc1)[C@@H]1CC[C@]2(COC3CCCCO3)CC[C@]3(C)[C@H](CC[C@@H]4[C@@]5(C)CCC(N)C(C)(C)[C@@H]5CC[C@]43C)[C@@H]12` (some centres undefined), the growth is -85.6% (active).

For `N[C@@H]1CCCN(c2c(/C=C3\SC(=O)NC3=O)cccc2-c2ccccc2)C1`, the growth is 55.8%.

`O=C(NNc1nc2cc(F)c(F)cc2n2cccc12)c1ncccn1`: the growth was 3.66% (active).

Regarding `CS(=O)c1nccc(-c2c(-c3ccc(F)c(OCCc4ccccc4)c3)nc3sccn23)n1` (centres undefined), the growth was -39.4% (active).

With `CN1c2ccccc2C(C)(C)C12C=Cc1cc(O)ccc1O2` (centres undefined), the growth was 4.08% (active).

`O=C1NC(=O)C(=Cc2cc(-c3ccc(Cl)cc3)n(-c3ccccc3)n2)C(=O)N1`: the growth is 87.3%.

Values taken from PubChem BioAssay (NCI).
